CIT2-GFP yeast: yeast TOR pathway CIT2-GFP modulation; S. cerevisiae CIT2-GFP strain, flow cytometry, 3 h; 100 means same as DMSO wells; GFP response vs DMSO, % at 10 µM; actives 0.065% (n = 320,000);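 active means GFP response relative to DMSO above a set limit, near the screen mean plus 3 SD, cut at about 150% in these data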;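 further: ratio of well median GFP fluorescence to mean of DMSO wells on the plate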
LAP4 TOR yeast: alters LAP4-GFP fluorescence in TOR pathway yeast screen; S. cerevisiae LAP4-GFP multiplex, flow cytometry GFP, 3 h; median GFP as percent of DMSO wells; GFP response vs DMSO, % at 10 µM; actives 0.34% (n = 320,000);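 active means GFP response vs DMSO above a set limit, about the screen mean plus 3 SD, cut at about 150% in these data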
MEP2-GFP yeast: modulators of TOR pathway MEP2-GFP in S. cerevisiae; S. cerevisiae MEP2-GFP strain, flow cytometry GFP, 3 h; 100% = DMSO control level; GFP response vs DMSO, % at 10 µM; actives 0.51% (n = 330,000); AID 2016;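 active means GFP response versus DMSO above a set limit, roughly screen mean plus 3 SD, cut at about 180% in these data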;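 further: median GFP fluorescence of the barcode-gated MEP2-GFP cells per well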
RPL19A TOR yeast: yeast TOR pathway RPL19A-GFP modulation. S. cerevisiae RPL19A-GFP strain, flow cytometry, 3 h; active compounds read low. percent response vs DMSO, % at 10 µM. actives 0.3% (n = 330,000);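 active means percent response vs DMSO below 50%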;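 further: median channel GFP fluorescence of the barcoded RPL19A-GFP strain; ratio of sample median GFP to plate DMSO average so 100% = DMSO; lower means less RPL19A-GFP as with rapamycin TOR inhibition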
AGP1-GFP MLPCN: modulators of TOR pathway AGP1-GFP in S. cerevisiae; S. cerevisiae AGP1-GFP multiplex flow cytometry, 3 h; GFP as percent of DMSO wells; actives 0.02% (n = 320,000); AID 2066; GFP response vs DMSO, % at 10 µM;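 active means GFP response relative to DMSO above a set limit, near screen average plus 3 SD, cut at about 150% in these data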;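 further: median GFP channel fluorescence of the gated AGP1 strain per well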
LAP4 cherry2: reconfirmed LAP4-GFP TOR pathway modulator in yeast; shares compounds with LAP4 TOR yeast; S. cerevisiae LAP4-GFP strain, flow cytometry GFP, 3 h; GFP response vs DMSO, % at 10 µM; actives 20% (n = 590);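 active means GFP signal as percent of the solvent control above about 150%, meaning raised reporter expression, limit read from the data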;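 further: ratio of well median GFP fluorescence to plate DMSO mean so 100% = DMSO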
MEP2 cherry2: second confirmation of modulators of TOR reporter MEP2-GFP in yeast; shares compounds with LAP4 TOR yeast; S. cerevisiae MEP2-GFP strain, flow cytometry GFP, 3 h; GFP response vs DMSO, % at 10 µM; actives 10% (n = 590); AID 2622;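 active means GFP signal above 150% of the solvent control wells, that is a rise of more than half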;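 further: median channel GFP fluorescence of all gated yeast cells per well; ratio of median GFP to plate DMSO average so 100% = DMSO level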
RPL19A-GFP pick2: second confirmation of modulators of TOR reporter RPL19A-GFP in yeast; shares compounds with LAP4 TOR yeast; S. cerevisiae RPL19A-GFP strain, flow cytometry GFP, 3 h; active compounds read low; 100% means same as DMSO wells; GFP response vs DMSO, % at 10 µM; actives 3% (n = 590); AID 2623;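 active means under 65% GFP response relative to DMSO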;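 further: median GFP channel fluorescence per well over the all cells gate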
CIT2-GFP pick2: second confirmation of modulators of TOR reporter CIT2-GFP in yeast; GFP response vs DMSO, % at 10 µM; S. cerevisiae CIT2-GFP strain, flow cytometry GFP, 3 h; DMSO control wells read 100%; shares compounds with LAP4 TOR yeast; AID 2624; actives 8% (n = 590);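 active means GFP response vs DMSO above about 150%, limit read from the data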;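 further: median green fluorescence per well over all gated yeast cells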
AGP1-GFP pick2: yeast AGP1-GFP TOR reporter modulation, second cherry pick; 590 tested, under 10 active; shares compounds with LAP4 TOR yeast; percent response vs DMSO, % at 10 µM; S. cerevisiae AGP1-GFP strain, flow cytometry GFP, 3 h; AID 2643;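 active means over 150 percent of DMSO response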;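 further: median GFP channel fluorescence over all cells without mother daughter split; sample median GFP divided by mean DMSO control so 100% equals DMSO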
s288c autofluor: compound is autofluorescent in yeast s288c cells; shares compounds with LAP4 TOR yeast; S. cerevisiae s288c, 520 nm autofluorescence, flow cytometry, 3 h; active compounds read high; zero means same as solvent-only cells; fluorescence change (kMESF span) at 33 µM; 610 tested, under 10 active; AID 2757;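 active means fluorescence span over the dose series, or activity score, above about 33, limit read from the data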
Yeast autofl DR: TOR screen hit shows autofluorescence in yeast s288c; shares compounds with LAP4 TOR yeast; S. cerevisiae s288c parental, compound autofluorescence, flow cytometry, 3 h; fluorescence change (span) at 33 µM; 110 tested, under 10 active;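 active means fluorescence change span, or the activity score built from it, above 25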
TORC1 bypass: wildtype yeast growth loss with TORC1 bypass cells unaffected; shares compounds with LAP4 TOR yeast; S. cerevisiae BY4741 spot growth rating, 48-72 h; active compounds read low; growth rating (0-3) at 30 µM; 120 tested, under 10 active; AID 504456;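 active means growth rating at most 1 for wild type yeast while the TORC1 bypass strain still grows fully, rated 3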
Active calls of the source: *; . = not tested or not shown; [ ] = another dose, or the depositor's remark. Most compounds without a hit are left out; they make up all but 0.93% or so of the library.

SMILES	CIT2-GFP yeast	LAP4 TOR yeast	MEP2-GFP yeast	RPL19A TOR yeast	AGP1-GFP MLPCN	LAP4 cherry2	MEP2 cherry2	RPL19A-GFP pick2	CIT2-GFP pick2	AGP1-GFP pick2	s288c autofluor	others
O=S(=O)(/N=C(\Sc1ccc(Cl)cc1)c1ccccc1)c1ccccc1	82	214*	88	83	93	.	.	.	.	.	-2.2
O=C(/C=C/c1ccc(Cl)cc1)c1cccnc1	55	88	94	58	40	111	108	100	111	94	.
O=C(Nc1cccc(-c2csc(Nc3cccc(C(F)(F)F)c3)n2)c1)c1ccccc1	107	141	100	102	93	.	.	.	.	.	.
O=C(CS(=O)c1ccccc1[N+](=O)[O-])Oc1ccc(Br)cc1 (centres undefined)	92	170*	92	91	100	.	.	.	.	.	0.71
O=C(OCC(=O)N1CCN(C(=O)c2ccco2)CC1)c1cc(-c2ccc(F)cc2)nc2ccccc12	105	187*	104	72	129	148	201*	72	133	120	-0.1	Yeast autofl DR=0.29;TORC1 bypass=3
Cc1cc(C)nc(/N=C(\N)N2CCCCC2)n1	106	90	99	102	100	.	.	.	.	.	.
COC(=O)C(Cc1ccccc1)NC(=O)CCCC(=O)NCc1cccc(OC)c1 (centres undefined)	115	85	104	104	106	.	.	.	.	.	.
CCCS(=O)(=O)Nc1cccc(-c2ccc3nnc(C)n3n2)c1	96	75	100	93	99	.	.	.	.	.	.
CN(C)C(=O)[C@H]1C[C@H]1[C@@H](O)[C@H](CO)NC(=O)[C@H](COCc1ccccc1)NC(=O)OC(C)(C)C	100	123	93	97	86	.	.	.	.	.	.
Cc1ccc(C2=NOC(=O)/C2=C\c2ccc(C)o2)cc1	58	203*	74	88	78	.	.	.	.	.	4.3	Yeast autofl DR=1.8;TORC1 bypass=3
COC(=O)[C@H](CCSC)NC(=O)Cn1cnc2c(SC)nc(N)nc21	101	87	90	94	95	.	.	.	.	.	.
N/C(=N\OC(=O)c1cc(Br)ccc1Cl)c1ccccn1	117	208*	104	89	90	.	.	.	.	.	1.2
Nc1c(C(=O)NC2CC2)sc2nc3c(c(-c4ccco4)c12)CC/C3=C/c1ccco1	86	195*	261*	71	38	141	113	106	119	101	.
O=C(Oc1c(Cl)cc(Cl)c2cccnc12)c1cccc([N+](=O)[O-])c1	107	187*	95	92	92	.	.	.	.	.	2.4	Yeast autofl DR=0.24;TORC1 bypass=0
CCCCCCSc1ccc(-c2nc3ccccn3c2NCCCC)cc1	88	161*	104	99	92	125	108	97	101	94	.
CCc1ccc(N(CC(=O)Nc2ccccc2C(=O)N2CCCC2)S(C)(=O)=O)cc1	81	109	92	92	99	.	.	.	.	.	.
CCOC(=O)C1CCCN(C(=O)c2cc(Nc3ccc(OC)cc3)nc3ccccc23)C1 (centres undefined)	100	97	95	99	98	.	.	.	.	.	.
COc1ccc2c(c1)c1nnc(SC)nc1n2C	73	103	101	54	60	102	106	53*	98	55	0.7
O=c1c2cc(Br)ccc2nc(-c2ccc([N+](=O)[O-])cc2)n1O	69	121	88	65	68	148	169*	51*	121	80	0.2
CC(NC(=O)c1ccco1)C(=O)N1CCCCC1 (centres undefined)	150*	91	110	100	113	100	103	101	100	98	.
O=C(/C=C/c1ccc(Br)cc1)NC(=S)NNC(=O)c1ccco1	138	146	110	100	85	133	133	100	114	82	1.1
O=C(Cc1ccc(Cl)cc1)Nc1ccc(NC(=O)c2ccccc2)cc1	104	99	96	101	105	.	.	.	.	.	.
COc1ccc(/C=C/C(=O)NC(=S)NNC(=O)c2cnccn2)cc1	94	225*	122	98	93	.	.	.	.	.	2.2	Yeast autofl DR=0.57;TORC1 bypass=3
CSc1nc(C)cc(-c2cc(C(=O)Nc3ccccc3)on2)n1	93	113	89	96	87	106	115	102	100	97	.
CC(C)CCN1C(=O)c2ccc(C(=O)NCc3ccccn3)cc2C1=O	127	164*	173	71	114	111	128	100	115	103	.
SMILES	CIT2-GFP yeast	LAP4 TOR yeast	MEP2-GFP yeast	RPL19A TOR yeast	AGP1-GFP MLPCN	LAP4 cherry2	MEP2 cherry2	RPL19A-GFP pick2	CIT2-GFP pick2	AGP1-GFP pick2	s288c autofluor	others
O=C(c1ccc(Cl)cc1)N1CCN(c2cccc3[nH]ccc23)CC1	91	259*	87	65	98	.	.	.	.	.	-0.2
CCCNc1nc(C)cc(-c2cc(C(=O)NC3CCCC3)on2)n1	103	156*	92	95	85	106	102	98	90	96	.
CCC(C)(C)NC(=O)C(c1ccc(C)cc1)N(Cc1ccco1)C(=O)Cn1nnc2ccccc21 (centres undefined)	100	95	103	99	102	.	.	.	.	.	.
CC1=NN(c2nc3ccccc3[nH]2)C(=O)C1Cc1ccccc1 (centres undefined)	69	87	97	58	57	123	141	76	85	75	.
O=C(COc1ccc(Cl)cc1)N1CCN(C(=O)c2cccs2)CC1	97	97	98	97	100	.	.	.	.	.	.
C=CCn1c(C)c(C(C)=O)c(N2CCOCC2)nc1=S	106	93	162	65	28	99	98	99	110	95	.
Cc1cc(-c2cc(C(=O)NCc3ccccc3)on2)nc(NC2CCCC2)n1	81	103	93	92	92	101	106	99	104	96	.
CCn1c(=O)c([N+](=O)[O-])c(Cl)c2ccccc21	90	104	95	62	76	118	133	72	81	77	.
C=CCOc1ccccc1C(=O)/C=C1/C(=O)Nc2ccccc21	84	132	91	101	91	.	.	.	.	.	-0.4

Assay outcomes from PubChem BioAssay.
